From paper PMC4336329 (PLoS ONE, 2015)
Hit rate of the full screen: of about 310,000 compounds, about 14,000 (4.5%) showed an effect of 50% or more. Effects have a minus sign here. This excerpt belongs to a sample that is enriched for strong results.

target: human ether-à-go-go-related gene (hERG) potassium channel (human, UniProt Q12809); assay: primary screen, population patch clamp on CHO cells stably expressing hERG; higher = less effect of the substance
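Also: peak tail current of the secondary pulse compared with the same well before compound.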

human ether-à-go-go-related gene (hERG) potassium channel, sequence (Q12809 whole entry, looked up): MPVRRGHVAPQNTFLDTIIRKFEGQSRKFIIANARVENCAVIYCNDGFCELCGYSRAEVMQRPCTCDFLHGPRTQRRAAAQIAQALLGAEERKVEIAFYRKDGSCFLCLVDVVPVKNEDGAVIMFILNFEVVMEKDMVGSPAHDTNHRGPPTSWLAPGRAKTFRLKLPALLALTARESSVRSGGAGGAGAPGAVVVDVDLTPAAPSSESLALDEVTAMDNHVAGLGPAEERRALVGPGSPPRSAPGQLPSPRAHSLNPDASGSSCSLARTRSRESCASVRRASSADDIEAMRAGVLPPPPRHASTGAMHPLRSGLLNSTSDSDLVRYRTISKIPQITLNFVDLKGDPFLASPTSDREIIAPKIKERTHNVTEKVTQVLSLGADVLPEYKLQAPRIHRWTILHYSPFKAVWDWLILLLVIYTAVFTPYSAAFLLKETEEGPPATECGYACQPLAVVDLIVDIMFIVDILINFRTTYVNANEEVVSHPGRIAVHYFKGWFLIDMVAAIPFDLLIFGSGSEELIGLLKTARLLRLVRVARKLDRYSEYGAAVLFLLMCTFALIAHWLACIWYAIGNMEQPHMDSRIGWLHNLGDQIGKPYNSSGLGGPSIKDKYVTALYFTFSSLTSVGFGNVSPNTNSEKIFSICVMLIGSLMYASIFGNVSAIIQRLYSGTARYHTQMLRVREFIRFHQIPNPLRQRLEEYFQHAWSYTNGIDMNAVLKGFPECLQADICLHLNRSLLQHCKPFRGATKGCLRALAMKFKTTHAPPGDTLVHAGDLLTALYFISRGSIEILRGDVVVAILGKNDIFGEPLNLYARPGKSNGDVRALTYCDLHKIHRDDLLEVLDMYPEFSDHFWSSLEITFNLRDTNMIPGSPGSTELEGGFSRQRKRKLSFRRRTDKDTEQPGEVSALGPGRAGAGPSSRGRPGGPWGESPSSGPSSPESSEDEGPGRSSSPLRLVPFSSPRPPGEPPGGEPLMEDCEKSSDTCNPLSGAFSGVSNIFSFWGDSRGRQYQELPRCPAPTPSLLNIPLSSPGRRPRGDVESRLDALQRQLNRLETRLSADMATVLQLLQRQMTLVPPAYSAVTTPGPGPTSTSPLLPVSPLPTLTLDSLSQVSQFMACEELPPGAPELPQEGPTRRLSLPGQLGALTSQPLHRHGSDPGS

Compound	hERG current change (%, negative = inhibition) at 10uM [%]
Cn1c(N)c(C(=O)CCl)c(=O)n(Cc2ccccc2)c1=O	2.2
CCC1(C)Cc2nc3[nH]c(=S)n(-c4ccccc4C)c(=O)c3cc2CO1 (stereo not shown)	4.44
CN(CCOc1ccccc1)C(=O)C1CCN(C(=O)c2ccc(Cl)cc2)CC1	-47.9
COc1ccccc1CNC(=O)Cn1nnc(-c2ccncc2)n1	1.05
CCOC(=O)c1[nH]c2ccc(OC)cc2c1NC(=O)CCN1CCN(Cc2ccccc2)CC1	-57.1
COc1cc(/C=N/NC(=O)c2ccoc2C)ccc1O	-3.54
O=C(Cc1cccs1)Nc1ccc(S(=O)(=O)N2CCCCC2)cc1	5.37
CN(Cc1ccccn1)C(=O)C1CCC(=O)N(Cc2cccc(F)c2)C1 (stereo not shown)	6.47
CCN(CC)CCCn1c(SCC(=O)Nc2cccc(F)c2)nnc1-c1ccoc1C	-68.2
CC(=O)N1CCN(c2ccc(NC(=O)c3ccc(N4CCCC4)c([N+](=O)[O-])c3)cc2Cl)CC1	-12.4
O=C(Cn1cc2c(n1)CCCC2)NC1CCN(Cc2ccccc2)CC1	-8.32
CCCOc1ccc(C(=O)CCC(=O)OCC(=O)Nc2ccc(Oc3ccccc3)cc2)cc1	-13.3
COc1ccc(C(=O)NNC(=O)C(=O)N2CCCCC2)cc1OC	59.5
COc1ccc(-n2c(-c3ccc(Br)cc3)n[nH]c2=S)cc1	13.3
O=C(COC(=O)c1ccccc1C(=O)N1CCN(c2ccccc2)CC1)Nc1ccc(F)cc1	-21.6
Cc1ccc(Nc2nc(-c3ccc(O)cc3O)cs2)nc1	11.1
Cc1cc(OCc2nc3ccccc3s2)ccc1N	-1.17
O=C(C1=C[C@H](c2ccc(C(F)(F)F)cc2)C[C@H](OCc2ccc(CO)cc2)O1)N1CCN(Cc2ccc3c(c2)OCO3)CC1	-19.5
O=C(c1cc(COc2ccc(F)cc2Cl)on1)N1CCCCCCC1	0.909
Cc1ccc(CN2CCN(Cc3cnc(N(C)C)s3)CC2CCO)o1 (stereo not shown)	6.05
COc1ccc(-n2nc(C(=O)NCC(=O)NCCCN3CCC(C)CC3)c3ccccc3c2=O)cc1Cl	-74.2
O=[N+]([O-])c1ccccc1S(=O)(=O)N1CCN(C2CCCC2)CC1	0.58

Compound	hERG current change (%, negative = inhibition) at 10uM [%]
CC(Oc1ccc(Cl)cc1Cl)C(=O)NCCCn1ccnc1 (stereo not shown)	-28
O=C(COc1ccccc1)N1CCN(Cc2c[nH]c3ccccc23)CC1	-47.4
CCOc1ccc2[nH]c(=O)c(CN(Cc3cccnc3)C(=O)Nc3ccccc3OC)cc2c1	-6.63
Clc1ccc(-c2nc3cnccn3c2Nc2ccc3c(c2)OCO3)cc1	-18.4
CC(=O)c1sc(NC(=O)C2CC(=O)N(Cc3ccccc3)C2)nc1-c1ccccc1 (stereo not shown)	-15
O=C(NCC(c1cccnc1)N1CCN(c2ccccc2)CC1)c1ccc2c(c1)OCO2 (stereo not shown)	-26.5
COc1ccc(N2CCN(CCNC(=O)Nc3cc(Cl)ccc3OC)CC2)cc1	3.23
CCOc1ccc2nc(CN3CCN(Cc4ccccc4OCC)C(CCO)C3)ccc2c1 (stereo not shown)	-56.9
CCN(CC)S(=O)(=O)c1cc(NC(=O)Cc2n[nH]c(=O)c3ccccc23)ccc1C	-21.2
Cc1cc(C)c(NC(=O)CN(C)CC(=O)N(C)CC(=O)Nc2c(Cl)cccc2Cl)c(C)c1	9.65
O=c1cc(-c2ccccc2)cc(-c2ccccc2)n1CCCO	-31.9
CCCCCCCNC(=O)c1cc(-c2ccncc2)nc2ccccc12	7.84
N#Cc1cn(CC(=O)N2CCCC2)c2ccccc12	8.6
Fc1ccccc1N1CCN(CC2CCCCC2)CC1	-1.99
Cc1cc(C(F)(F)F)nn1Cc1n[nH]c(=S)n1-c1ccc(Cl)cc1	20.3
O=C(Nc1ccc(Oc2ccccc2)cc1)C1CCN(c2c3c(nc4ncnn24)CCC3)CC1	-55.6
Br.COc1ncnc2c1N=C1CC(C)(C)CC(N)=C1S2	-10.4
CC(C)[C@H](NC(=O)OCc1ccccc1)C(=O)OCC(=O)N1CCN(c2ccc(F)cc2)CC1	-75.3
CC(Oc1cccc(Cl)c1)C(=O)Nc1ccncc1 (stereo not shown)	3.81
COC(=O)c1cn(C(=O)c2ccccc2F)nc1N	-5.96
COc1ccccc1CNC1CCCc2ccccc21.O=C(O)C(=O)O (stereo not shown)	-6.19
COc1ccccc1CN1CCC(n2nccc2NC(=O)CCCc2ccccc2)CC1	-85.2

Compound	hERG current change (%, negative = inhibition) at 10uM [%]
Cc1c(Cl)c([N+](=O)[O-])nn1CCCC(=O)Nc1c(Cl)cccc1Cl	-8.29
COCCCNC(=O)CN(c1ccc(Cl)c(Cl)c1)S(C)(=O)=O	-10.9
O=C(CNC(=S)N(Cc1ccccc1F)C1CCCCC1)NC1CC1	-4.74
COc1ccc(CN2CCOCCOCCOCCOCCOCC2)cc1	-20.7
COc1ccc(C(=O)NCC(=O)OCC(=O)c2ccc(Cl)cc2)cc1OC	-58.6
CS(=O)(=O)Nc1cccc(C2=NN(S(C)(=O)=O)C(c3ccc4c(c3)OCO4)C2)c1 (stereo not shown)	-62.3
Cc1cc(N2CCN(C(=O)Nc3ccc(F)cc3F)CC2)c2ccccc2n1	-72.2
CN(CCc1cnn(C)c1)Cc1cn(C)nc1-c1ccc2c(c1)OCCO2	5.94
O=C1CCN(S(=O)(=O)c2cc(C(F)(F)F)ccc2Cl)CC1	-1.34
O=C(CSc1ccc2nnc(-c3ccc(F)cc3)n2n1)N1CCCc2ccccc21	-16
O=C(C[n+]1cc(-c2ccccc2)n2c1CCCCC2)c1ccc(Cl)cc1.[Br-]	-23.4
CCOc1ccc(/C=N/Nc2ccccc2)cc1	17.6
COc1ccc(CCNC(=O)CSc2n[nH]c(N)n2)cc1OC	30.1
COC(CNC(=O)[C@H](CSCc1ccccc1)N1Cc2ccccc2C1=O)OC	-3.49
COc1ccc(C2=NOC(Cn3nc(C(=O)NCc4ccc(OC(F)(F)F)cc4)cc3-c3ccccc3)C2)cc1 (stereo not shown)	-3.95
CC(=O)c1c(C)[nH]c(C(=O)COc2cc(C)ccc2C(C)C)c1C	14.1
COc1ccc2c(c1)CC/C(=C/c1ccncc1)C2=O	-55.2
CC(C)N1CCN(Cc2cccn2-c2ccccn2)CC1CCO (stereo not shown)	-31.2
CCN(C(=S)Nc1ccc(OC(F)F)cc1)C1CCCCC1	-22.8
CC1(C)CC(=O)c2cnc(NC(=O)C3CCCC3)nc2C1	-12.6
O=C1N=C(N2CCc3ccccc3C2)S/C1=C\c1ccc(O)cc1	-20.8
C=CCn1c(SCC(=O)N2CCN(c3ccccc3)CC2)nnc1-c1ccco1	-25.7

Compound	hERG current change (%, negative = inhibition) at 10uM [%]
O=c1nc2ccccc2c2n1CC(CN1CCN(c3cccc(Cl)c3)CC1)N2 (stereo not shown)	-63.3
CCC(C)C(=O)Nc1nnc(SCC(=O)Nc2ccccc2F)s1 (stereo not shown)	10.1
O=C(Cc1ccc(Cl)cc1)Nc1ccc(CN2CCCCC2)cc1	-64.9
Cc1ccc(CN2CCC(C(=O)Nc3cccc(-c4cccc(F)c4)c3)CC2)o1	-69.1
O=C1CCCc2c1cc(C(=O)NCCCN1CCOCC1)c(=O)n2-c1ccc(Cl)cc1	1.59
COc1ccccc1NC(=O)CSc1nnc(C2CCCCC2)n1N	5.54
O=C1CC(c2cccc([N+](=O)[O-])c2)c2c(ccc3ccccc23)N1 (stereo not shown)	10.3
S=C(NCCc1ccccc1)NCCc1cnc[nH]1	-4.01
O=C(NCCCN1CCOCC1)c1onc(CSc2ccncc2)c1C(=O)NCCCN1CCOCC1	-5.25
NC(N)=NS(=O)(=O)c1ccc(NC(=S)NC(=O)c2ccncc2)cc1	2.9
CN(CC(=O)Nc1cccc(F)c1)C(=O)CCNC(=O)c1ccco1	16.7
C=CCn1c(SCC(=O)N2CCOCC2)nnc1C(C)NC(=O)c1ccccc1 (stereo not shown)	13.4
CN(Cc1ccccc1)C(=O)CCC1CCN(C(=O)CCC(F)(F)F)CC1	-4.45
CN1CCN(CC(O)COCc2ccc3c(c2)OCO3)CC1.Cl (stereo not shown)	6.52
Cc1cc(N/N=C/c2ccccc2O)nc(N2CCOCC2)n1	6.96
C#CCNC(=O)C1=C[C@@H](c2ccc(C(F)(F)F)cc2)C[C@@H](OCCCCO)O1	-53.8
N#Cc1cn(-c2ccccc2)nc1-c1ccccc1	0.313
COc1ccc(N2C(=O)CSC2c2ccc([N+](=O)[O-])cc2)cc1 (stereo not shown)	-37.3
c1ccc(CCCN2CCN(c3ccccn3)CC2)cc1	-51.7
